Data published in PubChem BioAssay AID1159580 (chemical genetic matrix, 2015).
The campaign covered roughly 5,500 compounds. About 2,000 (36%) were called active. Roughly 18% stayed inconclusive and do not appear here. No stated cut-off is given here; in the data, active means normalized growth mostly below about 0.91 (no sharp cut-off); inconclusive means no clear call, values can overlap the other calls; inactive means mostly above about 0.92. Some of the results follow.

Assay: chemical genetic growth profiling, strain panel (AID 1159580);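 further: tested at 20 µM; growth read once vehicle control cultures reached saturation at 30 °C; 1 = growth at the plate median or of vehicle wells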
Details: S. cerevisiae deletion strains, growth OD

Measured: normalized growth

N[C@H]1CONC1=O
inactive: locus YAL013W, strain DEP1, stronger effect = lower value 1.01 | locus YAL040C, strain CLN3, stronger effect = lower value 1.08 | locus YCL061C, strain MRC1 (second series), stronger effect = lower value 0.995 | locus YDR363W, strain ESC2, stronger effect = lower value 0.995 | locus YER002W, strain NOP16, stronger effect = lower value 0.988 | locus YJR075W, strain HOC1, stronger effect = lower value 1.02 | locus YNL153C, strain GIM3, stronger effect = lower value 0.955 | locus YNL175C, strain NOP13, stronger effect = lower value 0.986 | locus YNL197C, strain WHI3, stronger effect = lower value 1.02 | locus YNL224C, strain SQS1, stronger effect = lower value 0.994 | locus YNL322C, strain KRE1, stronger effect = lower value 1.01 | locus YOR083W, strain WHI5 (second series), stronger effect = lower value 0.993 | locus YPL055C, strain LGE1, stronger effect = lower value 0.992
